# Screens: PubChem BioAssay, National Center for Advancing Translational Sciences (NCATS)
# IL-1B inflam inh: inhibitors of inflammasome signaling (IL-1 beta secretion); THP-1 LPS/ATP IL-1B secretion, AlphaLISA, 16 h; stronger effect = lower value; activity change, % at 57.5 µM; 360,000 compounds, 4.7% hits; in the data active means activity change below about -50%; inconclusive means mostly about -30% to -49%
#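 Secreted IL-1B measured by AlphaLISA bead assay after 16 h compound exposure of THP-1 cells; compounds (final up to 57.5 uM) added 1 h before LPS (250 ng/mL) and ATP (1.25 mM) stimulation; lower signal means less secretion.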
# HT1080 IDH1KD tx: kills HT-1080 cells with IDH1 knockdown; HT-1080 IDH1 knockdown viability, ATP luminescence, 48 h; Potency, µM (highest dose often 46.1 µM), most hits filed as cytotoxic; 360,000 compounds, 2% hits; AID 686971
#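 HT-1080-IDH1KD cells (IDH1 knocked down), 750/well in RPMI with 5% FBS, treated with compound 48 h at 37 degrees C. Viability by CellTiter-Glo luminescence, normalised to DMSO and no-cell wells; concentration-response curves classed.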
# TDP1 cell noCPT: qHTS for Inhibitors of human tyrosyl-DNA phosphodiesterase 1 (TDP1): qHTS in cells in absence of CPT | 420,000 compounds, 15% hits | DT40 Tdp1-/- hTDP1 cells, no CPT, ATP luminescence, 48 h | Potency, µM (doses to about 46.2 µM), actives largely listed as inhibitors; further: nearly all actives have a fitted effect of over 55% in size
#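 Chicken DT40 Tdp1-/- cells complemented with human TDP1, screened without camptothecin (DMSO vehicle only), 400 cells/well. Compounds pin-transferred, cells incubated at 37 °C for at least 48 hr. Growth read as ATP-dependent luminescence (CellTiter-Glo, 30 min at RT).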
# DT40 TDP1 CPT: growth inhibition of DT40 Tdp1-/-;hTDP1 cells with camptothecin (screen for TDP1 inhibitors); 420,000 compounds, 12% hits; Potency, µM (highest dose often 46.2 µM), actives largely listed as inhibitors; AID 686979; chicken DT40 Tdp1-/-;hTDP1 cells + 20 nM CPT, ATP luminescence, 48 h; further: nearly all actives have a fitted effect of over 55% in size
#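 Chicken DT40 Tdp1-/- cells complemented with human TDP1, 400 cells/well, exposed to compounds plus 20 nM camptothecin for at least 48 h at 37 C; viability read as ATP content by CellTiter-Glo luminescence.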
# HT1080-NT tox: kills 2HG-producing HT-1080-NT fibrosarcoma cells; HT-1080-NT fibrosarcoma viability, CellTiter-Glo ATP luminescence, 48 h; Potency, µM (doses to about 46.1 µM), usual class: cytotoxic; 360,000 compounds, 1.6% hits; AID 686970;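 further: NT is the 2HG producing partner of a matched IDH1 knockdown line; nearly all actives have a fitted effect of over 55% in size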
#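 Read-out is CellTiter-Glo luminescence after 10 minutes at room temperature, following 48 hours' compound treatment of HT-1080-NT cells (750 cells/well, RPMI, 5% FBS, 37 degrees C).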
# A number is an active result; - = inactive; ? = inconclusive; . = no result shown; ! = a repeat was not active; [ ] = dose if it differs, or a comment. Sampled rows, rich in hits. Any-hit rate of the full collection: about 19%. Unless noted, the call rests on the fitted dose curve; in most records, active means well fitted curve in the direction sought with a large enough effect; inconclusive means small, poorly fitted or top-dose-only effect, or another doubt; inactive means no such curve, though single readings can be large; an effect the other way counts as inactive or inconclusive.
SMILES,IL-1B inflam inh,HT1080 IDH1KD tx,TDP1 cell noCPT,DT40 TDP1 CPT,HT1080-NT tox
CCOC(=O)c1ccc(N=Cc2nc(-c3ccccc3)oc2OC(C)=O)cc1,-,-,6.51µM,9.2µM,-
CN1CCN(S(=O)(=O)c2cccc(C(=O)Nc3cc(C(F)(F)F)ccc3N3CCCCC3)c2)CC1,-52,-,18µM,?,-
COCCn1c(=NC(=O)CCS(=O)(=O)c2ccccc2)sc2cc(F)ccc21,-,-,20.6µM,18.4µM,-
COc1cccc(CN(C)CC(=O)Nc2cc(S(=O)(=O)N3CCCC3)ccc2Cl)c1OC,-,-,?,21µM,-
CCN(CC)CCn1c2ccccc2c2n[nH]c(=S)nc21,-,-,-,-,-
COc1cc2c(cc1NC(=O)C(Cl)Cl)-c1ccc(NC(=O)C(Cl)Cl)cc1C2,-97,13µM,8.2µM,8.2µM,?
COc1cccc(/C=N/NC(=O)CCCC(=O)Nc2ccc(Br)cc2)c1,-,-,20.6µM,20.6µM,-
CN(c1ccc(OCC(=O)OCC(=O)Nc2ccc(F)cc2)cc1)S(=O)(=O)c1ccc(Cl)cc1,-,-,-,-,-
C[C@]1(C(=O)NCc2cc(F)cc(C(F)(F)F)c2)C=C[C@@H](Cc2ccccc2)N1C(=O)c1ccccc1,-,-,?,16.4µM,?
Nc1oc2ccc(F)cc2c(=O)c1C=O,-,-,-,-,-
CCn1cc(C(=O)NCc2ccco2)c(=O)c2cc(S(=O)(=O)N3CCCCCC3)ccc21,-,?,?,20.6µM,14.6µM
COc1cc(NC(=O)C2=C(N3CCOCC3)/C(=C\c3ccc(Cl)cc3Cl)CC2)cc(OC)c1OC,-,-,16µM,13µM,-
CCCC(=O)N1CCOCC1c1cc(C(=O)NCc2ccccc2)no1 (stereo not drawn),-,-,-,-,-
C=CCc1c(C)nc(SC)nc1Nc1ccc(C(C)=O)cc1,-,-[9.24 µM],21µM,16µM,-
O=C(COC(=O)c1ccccc1Br)Nc1cccnc1Cl,-,-,-,-,-
CC(C)OP(C)(=O)CN1CCN(CP(C)(=O)OC(C)C)CC1 (stereo not drawn),-,-[9.24 µM],-,-,-
COc1ccccc1C=NNC(=O)c1ccncc1,-,-,-,-,-
COc1ccc(Br)cc1/C=N/NC(=O)c1cc(OC)c(OC)c(OC)c1,-,16µM,?,?,?
CC(C)(C)n1nnnc1C(c1cc2ccccc2o1)N1CCN(C(=O)OCc2ccccc2)CC1 (stereo not drawn),-,?,18µM,?,-
COc1ccc(C(=O)Nc2cccc(C(=O)N3CCN(C)CC3)c2)cc1,-,-[9.24 µM],-,-,-
CCOc1ccc(NC(=O)CSc2n[nH]c(=O)n2-c2ccccc2)cc1,-,-,-,-,-
CC1(C)NC(=O)N(CCOCCOc2ccc3ccccc3c2Br)C1=O,-,?,?,?,-
Cc1ccc(NC(=O)c2ccc3c(=O)n4nc(Nc5ccccc5C)sc4nc3c2)cc1C,.,.,5.8µM,2.9µM,.
O=C(Cn1c(=O)n(-c2ccccc2)c(=O)c2sccc21)NCc1ccccc1,-,-,-,-,-
COc1cccc(-c2cc(CNC(=O)[C@H]3O[C@@H](n4ccc(N)nc4=O)[C@H](O)[C@@H]3O)no2)c1,-,-,-,-,-
SMILES,IL-1B inflam inh,HT1080 IDH1KD tx,TDP1 cell noCPT,DT40 TDP1 CPT,HT1080-NT tox
CC(C)(C)C1=C(C#N)C(c2ccc3c(c2)OCO3)C(C#N)=C(N)O1 (stereo not drawn),-,-,-,?,-
COC(=O)CNC(=S)NC(=O)c1ccc(C(C)(C)C)cc1,-,-,-,-,-
COCCNC(=O)c1ccc2c(c1)N(Cc1c(F)cccc1Cl)C(=O)c1ccccc1S2,.,.,21µM,-,.
N#CC1=C(N)Oc2cc(O)ccc2C1c1cccnc1 (stereo not drawn),-,-,-,-,-
CCOC(=O)c1c([N+](=O)[O-])c(C)[nH]c(=O)c1C#N,-,-,-,-,-
COc1ccc(N=Cc2nc(-c3ccccc3)oc2OC(=O)c2ccccc2)cc1,-,-,23.1µM,20.6µM,-
Cc1ccc(S(=O)(=O)CC(c2ccccc2)N2CCCCC2)cc1 (stereo not drawn),?,-,?,?,-
CC1c2ccccc2-c2ccccc2N1C (stereo not drawn),-,-,?,-,-
CN(C(=O)CCS(=O)(=O)c1cc2c(cc1Cl)NC(=O)CO2)C1CCCCC1,-,-,-,?,-
CCC(C)(C)n1nnnc1C(c1ccc2ncccc2c1)N1CCN(Cc2ccc3c(c2)OCO3)CC1 (stereo not drawn),-,-,-,-,-
Brc1ccc(CN2C3=NCCCN3c3ccccc32)cc1,-55,-,?,16µM,-
Cc1ccc(S(=O)(=O)NNC(=O)c2ccc(C(=O)N(c3ccccc3)c3ccccc3)cc2)cc1,.,.,11µM,16µM,.
Cc1ccc(/C=C(\C#N)C(=O)NCC2CCCO2)o1 (stereo not drawn),-,?,-,-,?
O=C(Nc1ccc(-c2noc(-c3cccs3)n2)cc1)c1cccnc1,?,?,29µM,?,-
CC1CCCC(NC(=O)COC(=O)Cc2ccsc2)C1C (stereo not drawn),-,-,-,-,-
CC(C)N1CCN(c2ccc(S(=O)(=O)N3CCOCC3)cn2)CC1,-,-,-,-,-
COc1ccc(C2(C)C(C#N)C(=O)NC(=O)C2C#N)cc1 (stereo not drawn),-,-,2.3µM,-,-
COc1ccc(OC)c(N/C(=N/c2nc(C)cc(C)n2)NC(C)=O)c1,-,-,7.3µM,?,-
COCC1CCCN(Cc2nc(C(c3ccccc3)c3ccccc3)no2)C1 (stereo not drawn),-,-,18µM,?,-
C=CCSc1nnc(-c2ccccc2N=Cc2c(C)[nH]n(-c3ccccc3)c2=O)c(=O)[nH]1,-,-,?,?,-
COc1cc2ncc3c(-c4ccccc4)nn(-c4ccc(C)cc4)c3c2cc1OC,.,.,16µM,16µM,.
C(=C\c1ccccc1)/CN1CCN(C(c2ccnc3ccccc23)c2nnnn2C2CCCC2)CC1 (stereo not drawn),-,?,15µM,?,-
Cc1ccc(-c2c3c(=O)n(C)c(=O)n(C)c3c3n2-c2ccccc2NC3c2ccc(C)cc2O)cc1 (stereo not drawn),.,.,21µM,21µM,.
